Test results reported in PubChem BioAssay AID1487 (National Center for Advancing Translational Sciences (NCATS), 2009).
Among all 200,000 compounds or so, about 25 (0.01%) were called active. About 23% were inconclusive and are not listed. This is one part of a sample in which actives are shown more often than they occur. A number with no mark means an inactive call. Calls come from the whole dose curve; as a rule, active = well fitted inhibition curve with a large enough effect in the signal ratio, with a control signal flat (not every such curve was filed as active); inconclusive = small, poorly fitted or top-dose-only effect, or effect the other way, or a change in a side signal; inactive = flat fitted curve, though single readings scatter; the % refers to the signal ratio.

Assay: qHTS Assay for Modulators of Lamin A Splicing
Conditions: HeLa LMNA splicing GFP/RFP minigene ratio, 48 h; series mostly up to 46 µM; ratio change, negative = inhibition: at the top concentration
Excerpt: NCGC Assay Overview: Hutchinson-Gilford Progeria Syndrome (HGPS) is a pediatric premature aging disease caused by a spontaneous mutation in the lamin A/C (LMNA) gene. The mutation activates a cryptic splice site in the LMNA pre-mRNA which results in production of a pre-lamin A protein that cannot be processed properly. The mutant protein accumulates in the nucleus and negatively affects numerous cellular functions. Correction of the splicing defect in HGPS patient cells using a targeted oligonucleotide (exo11) leads to reversal of the cellular disease phenotypes. To identify small molecule modulators of aberrant LMNA splicing, a homogenous assay was constructed in HeLa cells that used a GFP containing minigene to report on correction of aberrant splicing in lamin A and a RFP (DsRed2) to report on cell viability, uniformity and nonspecific effects on the assay signal. This assay was adapted to laser-scanning microplate cytometry (Acumen, TTP Labtech) where miniaturization of the assay to a 1,536-well plate format was possible. References: Bowen, W. P.; Wylie, P. G. Application of Laser-Scanning Fluorescence Microplate Cytometry in High Content Screening. Assay Drug Dev Technol 2006;4:209-221. Scaffidi P, Misteli T. Reversal of the cellular phenotype in the premature aging disease Hutchinson-Gilford progeria syndrome. Nat.
NCGC Assay Protocol Summary: Reagents/Controls: Stable clones expressing DsRed2 and lamin A-EGFP were generated by Cell and Molecular Technologies in S3 HeLa cells. HeLa cells were prepared for the assay when they were 70-90% confluent. The cells were counted and resuspended in Opti-MEM I (no phenol red; Gibco), 2% FBS, 1% penicillin/ streptomycin (Gibco) at concentration of 120 cells/uL concentration. The suspension was passed through a Falcon basket filter with pore size 40um (Beckton Dickson). Control titrations: column […] 1536-well plate contained a sixteen point titration (1:2 dilutions) in duplicate of ancitabine (Sigma: A8598) beginning at 40 uM final concentration. Column 2 contained a sixteen point titration (1:2 dilutions) of cycloheximide beginning at 1.4 mM final concentration. Column 3 contained ancitabine at 40 uM and column 4 contained was the vehicle control (0.5% DMSO final concentration). Assay Steps: 5 uL of HeLa cells were plated in Aurora LoBase black clear bottom (cyclic-olefin polymer) 1536-well plates at a final density of 600 cells/well. Controls and library compounds were added with a 1536-well pin array using the Kalypsys pin-tool. The plates were then incubated for 48 hrs in a cell-culture incubator (37 °C; 5% CO2, 98% humidity). Following incubation the plates were read on the Acumen Explorer using the 488 nm laser. Data was collected on objects between 10 and 100 um in size. Cell objects were defined by a 15 um width x 10 um depth filter. The ratio of the total object intensity in PMT1 (500-530 nm emission; GFP) over PMT3 (575-640 nm emission; RFP) was calculated for analysis. Keywords: NIH Roadmap, MLSCN, MLI, MLSMR, qHTS, NCGC, lamin A, Progeria, RNA splicing.
% is set by controls: 0 for no effect and ±100 for the full control effect.

Row | SMILES | ratio change, negative = inhibition
1 | N#Cc1c(NC(=O)C2CC(Cl)=CCC2C(=O)O)sc2c1CCCCC2 (stereo not given) | 0.744%
2 | CC(=O)NC(Cc1ccc(F)c(F)c1)C(=O)NC1CCN(c2nnnn2-c2ccccc2)CC1 (stereo not given) | 7.55%
3 | Cc1csc(NC(=O)Nc2ccccc2[N+](=O)[O-])n1 | 2.56%
4 | CC(C)(C)n1nnnc1C(c1ccc(Cl)cc1)N1CCSCC1 (stereo not given) | -14% [at 46.1 µM]
5 | Cc1onc(-c2ccccc2)c1C(=O)Nc1ccccc1C#N | 9.17% [at 46.1 µM]
6 | COc1cc2c(C(=O)N3CCN(C)CC3)c(CSc3ccccc3)n(C)c2cc1Br | -21.8%
7 | Cc1nc(N2CCCCC2)sc1C=O | -9.95%
8 | CCOC(=O)c1c(-c2cccc(N)c2)cn2ccccc12 | 7.28%
9 | O=Cc1ccc(Oc2cccc(C(F)(F)F)c2)nc1 | 11.1%
10 | Cc1cccc(NC(=O)N2CCC(CN3CCc4ccccc4C3)CC2)c1C | 3.54%
11 | COc1cc(OC)cc(C(=O)NCCc2csc3nc(-c4ccccc4F)nn23)c1 | -12.9%
12 | COc1ccc(SCc2cc(=O)c3ccc(C)c(C)c3[nH]2)cc1 | -9.07%
13 | C/C(CC(=O)Nc1ccc(C)cc1C)=N\NC(=O)C(C)C | 0.278%
14 | C=CCn1c(CNC(=O)c2ccco2)nnc1SCC(=O)c1ccc(OC)cc1 | 17.7%
15 | O=C(Nc1ccc2nc(SCCOc3ccccc3Cl)sc2c1)c1ccco1 | 1.78%
16 | O=C(Nc1ccc(Br)cn1)c1ccc([N+](=O)[O-])cc1Cl | 7.76%
17 | Cc1ccc(C(c2nnnn2C(C)(C)C)N2CCc3ccccc3C2)cc1 (stereo not given) | -3.87% [at 46.1 µM]
18 | O=C(Nc1ccc2nc(SCC(=O)N3CCc4ccccc43)sc2c1)c1ccccc1F | 3.72%
19 | Cc1ccsc1C1C(C#N)=C(N)OC2=C1C(=O)CC(C)(C)C2 (stereo not given) | 3.22% [at 9.22 µM]
20 | CC(C)(C)NC(=O)Cn1cnc2cc([N+](=O)[O-])ccc2c1=O | -2.83%
21 | COc1cc(NC(=O)c2cccnc2SC)cc(OC)c1 | -6.83%
22 | COc1cc(C(=O)Nc2cc(C(F)(F)F)ccc2-n2cncn2)cc(OC)c1OC | -20%
23 | Cc1cccc(NC(=O)c2ccc(F)c(S(=O)(=O)N(C)C3CCCCC3)c2)c1 | -4.34%
24 | Cc1csc(CN(C)C(=O)CC2C(=O)NCCN2CC(C)(C)C)n1 (stereo not given) | 12.3%
25 | O=C(CN(c1cccc(Cl)c1)S(=O)(=O)c1ccccc1)NN=C1CCCC1 | 14.5%

Row | SMILES | ratio change, negative = inhibition
26 | COc1ccc(NS(=O)(=O)c2ccc(O)c(C(=O)OCC(=O)NC3CCCCC3)c2)cc1 | -10.8%
27 | O=C1COc2ccc(C(=O)COC(=O)C3CC(O)CN3S(=O)(=O)c3ccc(Cl)cc3)cc2N1 (stereo not given) | -23.2%
28 | Cc1cc(C)cc(OCC(=O)O/N=C(\N)Cc2ccc([N+](=O)[O-])cc2)c1 | -7.35%
29 | CN1CCN(C(CNC(=O)c2ccccc2F)c2ccc3c(c2)OCO3)CC1 (stereo not given) | -2.99%
30 | CC(C)CCN(C(=O)Nc1ccc(Cl)c(Cl)c1)C(C)c1cccs1 (stereo not given) | -17.5%
31 | CC(=O)c1ccc(NC(=O)CSc2nc(-c3ccccc3F)nc3c2c(=O)n(C)c(=O)n3C)cc1 | -9.49%
32 | CCN1CCN(CCCNC(=O)c2ccc3c(c2)sc2nc(-c4ccc(OC)cc4)cn23)CC1 | 20.5%
33 | COc1ccc(C2=NN(C(=O)CCC(=O)O)C(c3cccs3)C2)cc1OC (stereo not given) | 4.17%
34 | COCCNC(=O)c1ccc(-n2c(SCc3cccnc3)nc3ccccc3c2=O)cc1 | 2.39%
35 | CCOC(=O)c1c(SCC(=O)Nc2cccc(C)c2C)nc(=O)[nH]c1C | -5.72%
36 | CNc1nc2c(C)cccn2c(=O)c1C=Nc1ccc(OC)cc1 | -17.3%
37 | O=C(NCCCN1CCOCC1)c1ccccc1NS(=O)(=O)c1ccc(F)cc1 | -16%
38 | Cc1nc(N2CCC(C)CC2)c2c(C)c(C(=O)Nc3cc(F)ccc3C)sc2n1 | 11.2% [at 9.22 µM]
39 | CN(C(=O)CSc1nncc2ccccc12)C1CCCCC1 | -27.8%
40 | Cc1ccc(COc2ccc(C(=O)NN)cc2)cc1 | -2.54%
41 | CC12CN(NC(=O)c3ccc(Cl)cc3)C3(C#N)CC1CCC23C (stereo not given) | 15.3%
42 | Cc1ccccc1NC(=O)NC1(C(=O)N2CCCC2)CCCCC1 | 5.21%
43 | COc1cccc(C(O)Cc2nc3ccccc3n2C)c1OC (stereo not given) | -1.35%
44 | COc1ccc(CCNC(=O)c2ccc(CSCc3ccc(C)cc3)o2)cc1OC | -5.92%
45 | N#C/C(=C(\O)C(F)(F)F)c1nnc2n1CCCCC2 | -13.7%
46 | CCc1ccc(NC(=O)c2nn(-c3ccc(C)cc3)c(=O)n(C)c2=O)cc1 | -1.99%
47 | Cc1ccc(Cl)cc1N1CCN(C(=O)c2cnc3c(-c4ccc(F)cc4)c(C)nn3c2C)CC1 | 2.41%
48 | CCCN(CCC)CCCNC(=O)CNC(=O)c1nn(-c2ccc(OC)cc2)c(=O)c2ccccc12 | -3.09%
49 | COc1ccc(CNC(=O)C2=Cc3cccc(OC)c3OC2)cc1OC | -0.906%
50 | CCOc1ccc(NC(=O)C(CC(C)C)N2Cc3ccccc3C2=O)cc1 (stereo not given) | -8.38%

Row | SMILES | ratio change, negative = inhibition
51 | CC(=O)NCC(=O)N1CCCC(C(=O)c2ccc3c4c(cccc24)CC3)C1 (stereo not given) | 9.21%
52 | C/C(CC(=O)N1CCN(C=O)CC1)=N\NC(=O)c1ccc(Br)cc1 | 8.38%
53 | CCCCCN(C(=O)NC(=O)Nc1cccc(C)c1C)S(C)(=O)=O | -26.2%
54 | CC(=O)c1ccc(NC(=O)CSc2c(C(C)C)cnc3c2c(=O)n(C)c(=O)n3C)cc1 | -2.64%
55 | Cc1ccc2c(c1)C1CN(C)CCC1N2C(=S)Nc1ccc(OC(F)F)cc1 (stereo not given) | -22.6%
56 | COc1c(C=O)c(CCN(C)C(=O)c2ccc(F)cc2)cc2c1OCO2 | 23%
57 | O=[N+]([O-])c1cc([N+](=O)[O-])c2cccnc2c1O | 1.6%
58 | COc1cccc(NC(=O)C(=O)NCC(c2ccc3c(c2)OCO3)N2CCN(C)CC2)c1 (stereo not given) | 2.28%
59 | CC1CCC(NS(=O)(=O)c2ccc3c(c2)n(C)c(=O)c(=O)n3C)CC1 (stereo not given) | 6.05% [at 46.1 µM]
60 | CC1(C)CC(CNCCC(c2ccc(F)cc2)c2ccco2)CCO1 (stereo not given) | -16.6%
61 | CC(=O)c1cccc(-n2nnnc2SCC(=O)NNC(=O)C2CCCCC2)c1 | 7.45% [at 9.22 µM]
62 | CC1(C)CC(=O)c2cnc3nc4ccccc4n3c2C1 | 0.78%
63 | O=C(Cc1ccc(Cl)cc1)NCc1nc(-c2ccccc2)no1 | 13.3%
64 | CCCN(CCC)CCNC(=O)c1ccc2c(c1)NC(=O)C(CS(=O)(=O)Cc1cccc(Br)c1)N2 (stereo not given) | -3.12%
65 | Cc1c(CCOC(=O)c2cc([N+](=O)[O-])ccc2Cl)sc[n+]1CCCCS(=O)(=O)[O-] | 11.9%
66 | Cc1nccn1CCCNC(=O)CC1C(=O)NCCN1Cc1ccc(Cl)c(F)c1 (stereo not given) | -1.13%
67 | Cc1ccc(C)c(-n2ccnc2SCC(N)=O)c1 | 7.68%
68 | CCOc1ccc(-n2cnc3c(=O)[nH]c(N)nc32)cc1 | 19.4%
69 | CCOc1ccccc1/C=N/NC(=O)CNC(=O)COc1ccccc1 | 19.6%
70 | CC(=O)c1sc(NC(=O)C2=NN(c3ccccc3)C(=O)CC2)nc1C | -12.7%
71 | CSc1ccc(/C=N\NC(=O)CC(=O)NC(C)C)cc1 | 8.49%
72 | COc1ccc(Cc2n[nH]c(=S)n2NC(=O)Nc2ccc(C)cc2)cc1 | 21.5%
73 | COc1ccc(NC(=O)N2CCCn3nc(C)cc32)cc1OC | 6.06%
74 | O=C(NC(=S)Nc1cccc(-c2ccc(CO)o2)c1)c1cccs1 | -2.34%
75 | CCc1ccc(NS(=O)(=O)c2ccc3[nH]cc(C(=O)NCCc4cccc(C)c4)c(=O)c3c2)cc1 | -2.18%

Row | SMILES | ratio change, negative = inhibition
76 | O=C(CC1C(=O)NCCN1Cc1ccc(-c2ccccc2)cc1)NCc1ccncc1 (stereo not given) | 13.2%
77 | Cc1ccccc1OCCSc1nc2ccc(NC(=O)c3ccco3)cc2s1 | -7.54%
78 | O=C(C1COc2ccccc2O1)N(Cc1cccnc1)c1nc2c(F)cc(F)cc2s1 (stereo not given) | -5.27%
79 | Cc1nnc(SCC(=O)NNC(=O)c2ccc(Cl)cc2)n1CC1CCCO1 (stereo not given) | -6.72%
80 | S=c1[nH]nc(-c2cccs2)n1/N=C/c1cccs1 | 21.8% [at 9.22 µM]
81 | COc1cccc(NC(=S)N(Cc2ccc(C)cc2)Cc2ccccn2)c1 | -5.44%
82 | COc1ccc(CNS(=O)(=O)c2cc3c4c(c2)CCN4C(=O)CC3)cc1 | -8.87%
83 | O=C(Nc1ccccc1C(=O)O)c1cc(S(=O)(=O)N2CCCCC2)cs1 | 5.58%
84 | OCC1(CCOc2ccccc2)CCN(Cc2cn[nH]c2-c2ccccc2)CC1 | 19.2%
85 | Cc1c(-c2cccc(NC(=O)C(C)(C)C)c2)nc2ncccn12 | 6.73%
86 | O=C(CCC(=O)N1CCCC1)Nc1ccc([N+](=O)[O-])cc1 | 3.87%
87 | Cc1ccccc1C(=O)Nc1ccc(N2CCCCCC2)cc1 | 7.32%
88 | Cc1ccc(NC(=O)CNCc2ccccn2)cc1S(=O)(=O)N(C)C | -1.55%
89 | Cc1cccc(N2CCN(C(=O)CCSCc3ccccc3F)CC2)c1C | -21.7%
90 | Cc1ccc(S(=O)(=O)CC(=O)Nc2c(C)n(C)n(-c3ccccc3)c2=O)cc1 | 8.54%
91 | COc1cc(/C=C/C(=O)OCC(=O)N2CCOCC2)ccc1OCC#N | -0.73%
92 | COC(=O)C(C)NC(=O)COc1ccc2ccccc2c1 (stereo not given) | 4.35%
93 | Cc1cccc(OCCC(=O)Nc2cc(S(=O)(=O)N3CCCCC3)ccc2N2CCOCC2)c1 | 6.84%
94 | O=C(CN1CCSCC1)N/N=C/c1ccc(Cl)cc1 | -10.4% [at 9.22 µM]
95 | COc1ccc2ncc3c(-c4ccc(C)c(C)c4)nn(CC(=O)NC4CCCC4)c3c2c1 | -11.7%
96 | Cc1cccc(NC(=O)c2ccc3nc(C(C)C)oc3c2)c1C | 1.86%
97 | COc1ccc(NC(=O)CSc2nnc(-c3ccccc3F)n2C2CC2)cc1S(N)(=O)=O | -17.5%
98 | CC1CCCCN1CCCNC(=O)Cn1ncc2c([nH]c3ccccc32)c1=O (stereo not given) | 14.4%
99 | O=C(CCSCc1cccc(F)c1)NCc1ccccc1 | 30.8%
100 | Cc1ccccc1CN1C(=O)c2ccccc2Sc2ccc(C(=O)NCCCN3CCOCC3)cc21 | -5.48%
